The campaign covered roughly 2,100 compounds. About 770 (37%) were called active. Some of the results follow. A number with no mark means an inactive call.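 The calls were made as follows: active = by-eye trace score of 1 for enhancers or -1 for inhibitors, so actives lie on both sides (some results past the limit were not filed as active); inactive = score 0, or 3 fluorescent, or 4 baseline rise.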
These compounds were tested against G protein-activated inward rectifier potassium channel 2 (Homo sapiens) + G protein-activated inward rectifier potassium channel 1 (Homo sapiens) (UniProt P48051+P48549) (assay: GIRK1/2 thallium flux modulators, retest, confirmation, cell-based, HEK293 rmGlu8/hGIRK1/2, FluoZin-2 (AID 623911)). Settings: HEK293 rmGlu8/hGIRK1/2, thallium flux FluoZin-2; actives lie on both sides; glutamate co-added at its EC20 level.
Chain of G protein-activated inward rectifier potassium channel 2 (Homo sapiens) + G protein-activated inward rectifier potassium channel 1 (Homo sapiens) (P48051 whole entry, looked up): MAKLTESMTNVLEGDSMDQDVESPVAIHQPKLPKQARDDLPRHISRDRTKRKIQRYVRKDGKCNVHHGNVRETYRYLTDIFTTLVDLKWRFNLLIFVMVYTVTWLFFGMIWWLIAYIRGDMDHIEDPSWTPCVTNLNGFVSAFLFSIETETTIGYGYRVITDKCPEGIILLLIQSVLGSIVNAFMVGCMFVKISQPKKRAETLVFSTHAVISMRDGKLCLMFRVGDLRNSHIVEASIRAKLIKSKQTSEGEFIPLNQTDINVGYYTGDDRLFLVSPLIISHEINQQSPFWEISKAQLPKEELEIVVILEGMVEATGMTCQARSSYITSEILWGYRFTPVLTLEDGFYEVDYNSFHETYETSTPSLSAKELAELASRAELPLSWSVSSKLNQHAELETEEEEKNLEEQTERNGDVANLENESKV
Chain of G protein-activated inward rectifier potassium channel 2 (Homo sapiens) + G protein-activated inward rectifier potassium channel 1 (Homo sapiens) (P48549 whole entry, looked up): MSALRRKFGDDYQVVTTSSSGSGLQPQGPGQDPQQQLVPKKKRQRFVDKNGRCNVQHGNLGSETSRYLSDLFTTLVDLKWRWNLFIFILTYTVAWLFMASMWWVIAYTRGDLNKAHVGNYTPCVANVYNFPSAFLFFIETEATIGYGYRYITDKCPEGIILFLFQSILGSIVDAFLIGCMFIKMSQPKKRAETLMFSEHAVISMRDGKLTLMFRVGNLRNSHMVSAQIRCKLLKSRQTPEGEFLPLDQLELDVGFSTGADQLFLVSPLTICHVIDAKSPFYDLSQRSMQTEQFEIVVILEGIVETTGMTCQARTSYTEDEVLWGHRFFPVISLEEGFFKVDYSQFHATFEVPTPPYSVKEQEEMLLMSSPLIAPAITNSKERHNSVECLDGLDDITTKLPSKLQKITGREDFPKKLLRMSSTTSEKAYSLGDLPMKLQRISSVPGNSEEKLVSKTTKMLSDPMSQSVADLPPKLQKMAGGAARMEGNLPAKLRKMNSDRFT

| SMILES | manual score |
| --- | --- |
| CC(=O)Nc1cccc2c1C(=O)N(c1cccc(C)c1)C2=O | 0 |
| Cc1cccc(NC(=O)NC(C)CCc2ccccc2)c1 (stereo unspecified) | 1 (active) |
| CSc1ccc(S(=O)(=O)NCc2ccccc2Cl)cc1 | 0 |
| COc1ccccc1C(=O)NNC(=S)NC(=O)c1ccco1 | 1 (active) |
| O=C(NN=c1c(=O)c2ccccc2c1=O)c1ccccc1 | 1 (active) |
| O=C(c1cccc(F)c1)N1CCN(Cc2ccco2)CC1 | 0 |
| CC1(C)NC(=O)N(CC(O)COc2ccc(-c3ccc(C#N)cc3)cc2)C1=O (stereo unspecified) | 0 |
| CCOC(=O)c1ccc(CNCc2ccc(Br)cc2)cc1 | 0 |
| CCOC(=O)CSc1nc(C)c2cc(OC)ccc2n1 | 0 |
| Cc1cc(C)c(-n2c(C)cc(/C=C3/NC(=O)NC3=O)c2C)c(C)c1 | -1 (active) |
| Cc1ccc(NC(=S)c2nc3ccccc3[nH]2)cc1 | 1 (active) |
| Cc1ccc(NC(=O)CSc2nccn2C)cc1S(=O)(=O)N1CCOCC1 | 0 |
| CCOC(=O)Cn1c(=N)n(Cc2ccccc2F)c2ccccc21 | -1 (active) |
| COC(=O)c1ccc(NC(=S)NC(=O)c2cc(-c3ccccc3)nc3ccccc23)cc1 | 0 |
| NS(=O)(=O)c1ccc(NC(=O)C2COc3ccccc3O2)cc1 (stereo unspecified) | 0 |
| COC(=O)c1cc(OC)c(OC)cc1NC(=O)Nc1ccc(OC)cc1OC | 0 |
| Cc1ccc(C(=O)NNC(=S)NC(=O)c2ccc(Cl)cc2Cl)cc1 | 0.5 |
| CCc1cccc(CC)c1-n1c(SCC(=O)N2CCc3ccccc3C2)nnc1-c1cccnc1 | -1 (active) |
| CCOC(=O)C(C)Oc1ccc2c(CC)cc(=O)oc2c1C (stereo unspecified) | 0 |
| CC(C)c1ccccc1NC(=O)COC(=O)/C=C/c1cccc([N+](=O)[O-])c1 | 0 |
| CCCn1c(=N)c(C(=O)NCc2ccc3c(c2)OCO3)cc2c(=O)n3cccc(C)c3nc21 | -1 (active) |
| CCCOc1cccc(-c2cc(-c3n[nH]c(=S)n3CC)c3ccccc3n2)c1 | 0 |
| COc1ccc(/C=N\NC(=S)SCN2C(=O)C3CCC(C)(C2=O)C3(C)C)cc1 (stereo unspecified) | 1 (active) |

| SMILES | manual score |
| --- | --- |
| CCCCn1c(N)c(C(=S)NC(=O)CC(C)C)c(=O)n(C)c1=O | 1 (active) |
| O=C1CC(C(=O)Nc2ccc(Br)cc2)C2(CCCC2)O1 (stereo unspecified) | 1 (active) |
| Cc1ccc(OCC(=O)NC(=S)Nc2cccc(C)n2)cc1 | 0 |
| C#CC(CO)N(CCN(Cc1ccccc1)C(C#C)CO)Cc1ccccc1 (stereo unspecified) | -1 (active) |
| CCC1Oc2ccc(C)cc2N(CC(=O)N(Cc2ccc(C)o2)C2CCCC2)C1=O (stereo unspecified) | -1 (active) |
| O=C(CSc1nnnn1-c1cccc2c1CCCC2)NC1CCCC1 | -0.5 |
| CC1Cc2nc(SCC(=O)Nc3nc4ccccc4s3)n(C)c(=O)c2S1 (stereo unspecified) | -0.5 |
| O=C(CCN1C(=O)COc2ccccc21)NCCCN1CCc2ccccc2C1 | 0 |
| O=C(Nn1c(C2CCCCC2)nc2ccccc2c1=O)c1ccc([N+](=O)[O-])cc1Cl | 0 |
| CC(C)CNC(=S)NC(=O)c1ccccc1Cl | 0 |
| C=CCn1c(=S)[nH]c2ccc(Br)cc2c1=O | 1 (active) |
| COc1cc(NC(=O)CSCc2cnn(-c3ccccc3)c2-n2cccc2)cc(OC)c1 | 0 |
| Cn1c2ccccc2c2cc(C(=O)NNS(=O)(=O)c3ccc(F)cc3)sc21 | 0 |
| Cc1ccc(NC(=O)COc2cccnc2[N+](=O)[O-])cc1S(=O)(=O)N1CCCCC1 | 1 (active) |
| N#CC(C#N)=C1C=C2C=C(N3CCCCCC3)CCC2CC1 (stereo unspecified) | 3 |
| Cc1cc(NC(=O)c2ccco2)ccc1NC(=O)Cc1cccs1 | 0 |
| Oc1cccc(Nc2nc(NCC3CCCO3)c3ccccc3n2)c1 (stereo unspecified) | -1 (active) |
| O=C(NC(=Nc1ccccc1)N1CCOCC1)Nc1ccccc1 | 1 (active) |
| COc1ccccc1NC(=O)c1ccc(S(=O)(=O)N2CCCC2)cc1 | 0 |
| CCCCn1c(NC(=O)c2ccccc2Cl)c(C#N)c2nc3ccccc3nc21 | -0.5 |
| CCCCn1c(=N)n(CC(O)COc2cccc(C)c2)c2ccccc21 (stereo unspecified) | -1 (active) |
| Cc1ccc(C)c2[nH]c(=O)c(CN(CCN3CCCC3)C(=O)Nc3ccc(F)cc3)cc12 | -1 (active) |
| COc1cccc2sc(Nc3nc(-c4ccccn4)cs3)nc12 | 1 (active) |

| SMILES | manual score |
| --- | --- |
| O=C(Nc1nnc(-c2ccc3c(c2)CCCC3)o1)c1ccccc1Cl | 1 (active) |
| C=CCn1c(=O)c2c(C)c(C)sc2n2c(Nc3ccc(OC)cc3)nnc12 | -0.5 |
| CCCCCC(=O)NC(=S)NNC(=O)c1ccc([N+](=O)[O-])cc1 | 1 (active) |
| O=C(NC(=S)N1CCCCC1)C12CC3CC(CC(C3)C1)C2 | 0.5 |
| CCN(c1ccccc1)S(=O)(=O)c1ccc(NC(=S)NC(=O)c2ccc(Br)o2)cc1 | 1 (active) |
| O=c1[nH]c(SCc2ccccc2Cl)nc2c1CCCC2 | 0 |
| Cc1cccc(NC(=O)COc2ccc(Br)cc2/C=N/O)c1 | 0 |
| O=C(Nc1nc(=O)c2ccccc2s1)c1ccc(F)cc1 | 1 (active) |
| CN(C(=O)c1cccnc1)c1nnc(-c2cnccn2)s1 | 0 |
| O=C(Nc1nnc(-c2ccc(Cl)cc2)o1)c1cccc(N2C(=O)CCC2=O)c1 | -1 (active) |
| CC12CCC(C(=O)N(CSC(=S)N/N=C\c3ccccc3)C1=O)C2(C)C (stereo unspecified) | 1 (active) |
| O=C(C1CCCN1S(=O)(=O)c1cccc2cccnc12)N1CCn2c1nc1ccccc12 (stereo unspecified) | 0 |
| Cc1ccc(NC(=O)COC(=O)CCC(=O)c2ccc(Cl)cc2)cc1S(=O)(=O)N(C)C | 1 (active) |
| CN(C)/C=C/C(=O)/C=C/c1cn(-c2ncc(C(F)(F)F)cc2Cl)c2ccccc12 | 0 |
| CC1CN(S(=O)(=O)c2ccc(C(=O)Nc3nnc(-c4ccc5c(c4)CCCC5)o3)cc2)CC(C)O1 (stereo unspecified) | 0 |
| O=C(COc1ccccc1)NC(=S)Nc1ccc2c(c1)Cc1ccccc1-2 | 0 |
| CCOC(=O)c1ccccc1NC(=O)CSc1nnc(Cc2cccn2C)n1-c1ccc(F)cc1 | -1 (active) |
| CC1(C)Cc2c(ccc3ccccc23)-c2nnc(-c3cccnc3)n21 | 0 |
| Cc1ccc(OCC(O)Cn2c(=N)n(Cc3ccccc3)c3ccccc32)cc1 (stereo unspecified) | -1 (active) |
| CN1CCN(C(=O)c2sc(=S)n(-c3ccccc3)c2N)CC1 | 0 |
| Cc1ccc(CSc2nc3ccncc3[nH]2)cc1 | 0 |
| CC(C)CC(NS(=O)(=O)c1ccc2c(c1)oc(=O)n2C)C(=O)NC1CCCc2ccccc21 (stereo unspecified) | 0 |
| Cc1ccc(C(=O)c2ccc(N3CCOCC3)c(F)c2)cc1 | 0 |

| SMILES | manual score |
| --- | --- |
| S=C1Nc2ccccc2Sc2ccc(Cl)cc21 | 0 |
| O=P(CCCCCCCCCP(=O)(c1ccccc1)c1ccccc1)(c1ccccc1)c1ccccc1 | -1 (active) |
| CSc1cccc(NC(=O)COc2ccccc2)c1 | 1 (active) |
| COc1ccc(-n2nnnc2SCC(=O)N2CCOCC2)cc1 | -0.5 |
| Oc1ccc2ccccc2c1N=Nc1ccccn1 | 0 |
| Oc1c(C=NCc2ccncc2)sc2ccccc12 | 1 (active) |
| CC1CCN(c2ccc(/C=N/n3nnnc3N)cc2[N+](=O)[O-])CC1 | 0 |
| S=C(NCc1cccs1)Nc1cccc(Cl)c1 | 1 (active) |
| Cc1cc(N2CCN(c3ccccc3)CC2)nc(NCc2ccccc2)n1 | 0 |
| CN1CCN(C(=O)Nc2cccc3ccccc23)CC1 | 0 |
| CCN(CC)C(=O)COc1ccc2oc(C)c(C(=O)OC)c2c1 | 0 |
| COc1ccc(N2CCN(c3nc4c(c(=O)n(C)c(=O)n4C)n3Cc3ccccc3)CC2)cc1 | -1 (active) |
| Cc1ccccc1C(=O)NNC(=O)C(=O)Nc1cccc(Cl)c1C | 1 (active) |
| CCOC(=O)N1CCC(NC(=O)c2cnn3c2NC(c2ccco2)CC3C(F)(F)F)CC1 (stereo unspecified) | 0 |
| O=C(COc1ccccc1)NC(=S)N1CCc2ccccc21 | 1 (active) |
| CCCCCc1nnc(NC(=O)Cc2cccs2)s1 | 0 |
| CCN(CC)S(=O)(=O)c1cc(NC(=O)Cn2cnc3ccccc3c2=O)ccc1C | 1 (active) |
| CN(C)S(=O)(=O)c1ccc(C(=O)Nc2nnc(-c3ccc4c(c3)CCCC4)o2)cc1 | 0 |
| O=[N+]([O-])c1ccc(/C=N/NC(=S)Nc2ccccc2F)o1 | 1 (active) |
| Cc1csc(SCC(=O)Nc2nc3ccccc3s2)n1 | 0 |
| O=C(Nc1cc(Cl)ccc1Oc1ccccc1)c1ccccc1F | 0 |
| O=C(NNC(=O)c1sccc1-n1cccc1)c1ccc(Cl)cc1 | 1 (active) |
| CCn1c(-c2cc3ccccc3cc2O)n[nH]c1=S | 0 |

| SMILES | manual score |
| --- | --- |
| N#CCN1C(=S)N=C(Nc2cccc(Cl)c2)C12CCCCC2 | 0.5 |
| Cc1cc(C(=O)CSc2n[nH]c(N)n2)c(C)n1-c1cc(F)ccc1F | 0 |
| Cn1c(NC(=O)Cc2ccc(F)cc2)cc(=O)n(C)c1=O | 0 |
| CCOC(=O)Cc1csc(NC(=O)Nc2ccccc2)n1 | 1 (active) |
| CCN(CC)C(=O)CN(c1ccc2c(c1)OCO2)S(C)(=O)=O | 0 |
| C=CCOc1cccc(C2/C(=C(/O)c3ccc(C)cc3)C(=O)C(=O)N2CCN2CCOCC2)c1 (stereo unspecified) | 0 |
| Cc1ccc(SC(C)C(=O)Nc2ccc(S(=O)(=O)N3CCOCC3)cc2)cc1 (stereo unspecified) | 0 |
| Cc1ccc(-c2nnn(CC(=O)N3CCCCC3)n2)c(-n2cnnn2)c1 | 0 |
| COc1ccc(N(CC(=O)NCCSc2ccccn2)S(C)(=O)=O)cc1Cl | 0 |
| O=C(COc1ccccc1)NNC(=S)NC(=O)c1ccc(Cl)cc1Cl | 1 (active) |
| N/C(=N\OC(=O)Cc1ccccc1)c1ccc(Br)cc1 | 0 |
| S=c1nc(C2CC2)[nH]c2ccccc12 | 1 (active) |
| O=C1CS/C(=N\C(=O)N2c3ccccc3Sc3ccccc32)N1 | 0 |
| CN(c1ccccc1)S(=O)(=O)c1ccc(NC(=S)NC(=O)c2ccccc2)cc1 | 0 |
| O=C(COC(=O)C1CC2C=CC1C2)Nc1ccc2c(c1)OC(F)(F)O2 (stereo unspecified) | 0 |
| CCOC(=O)c1c(-c2ccc(C)o2)csc1NC(=S)NC(=O)c1cccs1 | 0 |
| COCCNC(=O)CN1C(=O)CSc2ncccc21 | 1 (active) |
| Cc1cc(N2CCC(C)CC2)n2ncc(-c3ccccc3)c2n1 | 0 |
| O=c1c(O)c(-c2cccs2)oc2ccc(Cl)cc12 | 3 |

From PubChem BioAssay AID623911 (Vanderbilt High Throughput Screening Facility, 2012)
